In the library only some 7.9% were active in any assay of this set; here they are far more common.
HCV inh = qHTS Assay for Inhibitors of Hepatitis C Virus (HCV); Potency, µM (titrated, usually from 41.8 µM), for the others: at the highest dose activity change, negative = inhibition, actives largely listed as inhibitors; actives 3.4% (n = 340,000); Huh7.5.1 HCVcc-Cre infection, luciferase reporter, 44 h; active means well fitted inhibition curve with a large enough effect; inconclusive means small, poorly fitted or top-dose-only effect, or another doubt; inactive means no such curve, though single readings can be large or run the other way; further: potency means the concentration at half of the fitted maximal effect
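Whole-lifecycle infectious HCVcc-Cre system; cells 1,000/well, compound then virus (~0.5 moi) added 4 h after plating, 44 h culture. Luciferase read 15 sec following 15 min substrate incubation, room temp.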
FMDV antiviral = High Throughput Screening for Foot and Mouth Disease Virus Antivirals | Potency, µM (doses to about 57.9 µM), without a hit: at the highest dose activity change, negative = inhibition, hits mostly inhibitors | actives 1.2% (n = 410,000) | FMDV antiviral cell-based qHTS; calls by dose curve; tested in HEK293T cells; further: read-out not given here; potency means the concentration at half of the fitted maximal effect; nearly all actives have a fitted effect of over 45% in size
MARV entry inh = qHTS for inhibitors of binding or entry into cells for Marburg Virus; Marburg virus pseudotyped entry inhibition, cell reporter; Potency, µM (highest dose often 37.8 µM), without a hit: at the top dose activity change, negative = inhibition, usual class: inhibitors; actives 1.8% (n = 300,000); AID 540276, 2011; calls by dose curve; tested in HEK293 cells; further: potency means the concentration at half of the fitted maximal effect
LASV entry inh = qHTS for Inhibitors of binding or entry into cells for Lassa Virus. Lassa virus pseudotype entry inhibition, cell reporter. Potency, µM (top dose mostly 37.9 µM), inactives show at the highest dose activity change, negative = inhibition, actives largely listed as inhibitors. actives 1.2% (n = 300,000). AID 540256, 2011; calls by dose curve; tested in HEK293 cells; further: potency means the concentration at half of the fitted maximal effect; nearly all actives have a fitted effect of over 50% in size
HCMV antiviral = qHTS Assay for inhibitors of the human cytomegalovirus (HCMV); HFF cells, HCMV-luciferase reporter, 72 h; active compounds read low; activity change, negative = inhibition, % at 57.5 µM; actives 4.5% (n = 410,000); in the data active means activity change below about -60%; inconclusive means no clear call, values can overlap the other calls; inactive means above about -39%
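Two-dose cell screen: HFF monolayers treated with compounds and infected with luciferase-expressing HCMV at 1 PFU/cell, 72 h at 37C, then lysed for luciferase measurement.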
The depositor's hits bear a star; ? = inconclusive; / = no result shown; + = active, no number; [ ] = another dose, or the depositor's remark. On the % scale 0 is the no-effect control and ±100 the full control effect.

SMILES | HCV inh | FMDV antiviral | MARV entry inh | LASV entry inh | HCMV antiviral
O=C(NC1CC1)C1=C[C@H](C2CCCCC2)C[C@H](OCCCCO)O1 | 12.2% | 3.7% | / | / | -63.9*
C1CCCCCC(NCCN2CCNCC2)CCCCC1 | 1.26µM* | -11.4% | ? | ? | -27.7
CC1CN(CCC(=O)N2CCCC(C(=O)c3nccn3C)C2)Cc2cc(Cl)ccc2O1 (stereo not drawn) | / | -8.5% | / | / | /
Cc1ccc(-c2nnc(N3CCN(c4ccccn4)CC3)c3ccccc23)cc1 | ? | 22.4µM* | ? | ? | -38.1
C=CCOc1cccc(/C=C2\C(=O)N(Cc3ccc(C)cc3)C(C)=C2C(=O)OC)c1 | -23.2% | -60.9% | ? | ? | 36.1
CC(Oc1ccccc1F)C(=O)Nc1ccc2ccccc2c1 (stereo not drawn) | -11.9% | 13.8% | ? | ? | -77.4*
Cn1cnc([N+](=O)[O-])c1S(=O)(=O)c1cccc(Cl)c1 | ? | 25.1µM* | -30.7% | -17.8% | 31.3
COc1ccc(-c2sc3ccccc3c2-c2ccc(O)cc2)cc1 | ? | -19.9% | / | / | -29.6
Cc1nn(-c2cccc(Cl)c2)c2nc(-c3cccnc3)cc(C(F)(F)F)c12 | / | -13.1% | 7.9%[46.1 µM] | 16.4%[46.1 µM] | -32.6
Cc1[nH]c2ccccc2c1C(=O)COC(=O)c1c(-c2ccccc2Cl)noc1C | ? | -23.3% | ? | -9.0% | -74.5*
CN(C)CCCN1C(=O)c2cccc3c([N+](=O)[O-])ccc(c23)C1=O | ? | ? | 1.84µM* | ? | -24.7
O=C1NC(=S)S/C1=C/c1ccc(N2CCOCC2)o1 | ? | ? | ? | -9.5% | /
Cc1ccc(OCC(=O)Nc2ccc3c(c2)nc(CCN2CCCCC2)n3C)cc1 | -1.8% | -15.0% | / | / | -72.4*
O=C(Cc1cc(=O)[nH][nH]1)N/N=C/c1cccc2ccccc12 | -1.0% | 7.3% | / | / | -89.6*
CCN(CC)c1ccc2nc3ccccc3[n+](CC)c2c1 | 6.31µM* | 7.94µM* | ? | ? | /
N#CN(CC(N)=O)c1nc(N2CCCCC2)nc(N2CCCCC2)n1 | 10µM* | 0.0% | ? | 4.5% | -2.7
O=C(CSc1ccccc1)N1CCCC(N2CCN(c3ccc(F)cc3)CC2)C1 (stereo not drawn) | 10µM* | -17.1% | ? | -28.7%[46.1 µM] | -69.8*
CC1CC(C)CN(CCOc2ccc(Cl)cc2Cl)C1 (stereo not drawn) | -28.1% | 0.0% | ? | ? | -15.8
COc1cc2ncnc(NCc3ccc(C)cc3)c2cc1OC | 20.1% | -13.1% | ? | -5.7% | 0.1
CN(C)c1ccc(C(=O)N/N=C/c2cc(Br)cc(Br)c2O)cc1 | ? | -15.4% | ? | ? | -90.1*
COc1ccc(C2c3cc(OC)c(OC)cc3Cc3c4cc(OC)c(OC)cc4cc[n+]32)cc1OC (stereo not drawn) | / | -13.3% | / | / | /
CC1CCCN(CCOCCSc2ccccc2)C1 (stereo not drawn) | ? | -26.5% | ? | ? | -39.5
CCc1nnc(NC(=O)CN2CCCC(C)C2)s1 (stereo not drawn) | 19.0% | -3.9% | / | / | 7.0
Cc1ccccc1C(=O)Oc1cccc(Nc2ncnc3ccccc23)c1 | ? | 15.8µM* | 11.2µM* | 10µM* | 127.6
COc1ccc(OC)c(S(=O)(=O)Nc2cccc3ccc(O)cc23)c1 | 0.4% | 11.2% | 12.1% | 28.0% | -62.3*
SMILES | HCV inh | FMDV antiviral | MARV entry inh | LASV entry inh | HCMV antiviral
COc1cccc(C2C(C(=O)c3cccs3)=C(O)C(=O)N2CCN2CCOCC2)c1OC (stereo not drawn) | 18.2% | 12.4% | 8.7%[46.1 µM] | 3.4%[46.1 µM] | 38.6
N=c1sccn1CC(=O)Nc1ccccc1Sc1ccccc1 | -12.8% | -27.8% | ? | ? | -62.1*
COC(=O)c1sc2nc3c(c(-c4cccs4)c2c1N)CCCC3 | ? | -20.7% | 22.8% | 7.8% | ?
CC(CC(=O)Nc1ccc(Cl)c(S(=O)(=O)N2CCOCC2)c1)c1ccccc1 (stereo not drawn) | 2.51µM* | ? | ? | -43.8% | -81.6*
O=C(NC1CCCCC1)C(=O)c1ccccc1F | / | / | / | / | 40.0
O=C(CSc1ncnc2c1cnn2-c1ccc(F)cc1)NC1CCCC1 | 6.31µM* | ? | ? | ? | -16.6
c1nnnn1C12CC3CC(CC(C3)C1)C2 | 10.2% | -20.3% | 16.7% | -1.1% | -63.7*
CC(C)(C)OC(=O)NCCCCc1cn(CC(=O)N2CCN(C(=O)OC(C)(C)C)CC2)nn1 | -2.0%[8.37 µM] | -24.1% | / | / | -79.6*
Cc1noc2ncnc(Oc3cc(Cl)ccc3Cl)c12 | 12.6µM* | -17.6% | -9.9%[46.1 µM] | 1.3%[46.1 µM] | -39.0
CCOc1ccc(NC(=O)C(=O)NCCc2csc(-c3ccc(F)cc3)n2)cc1 | / | ? | / | -3.5%[46.1 µM] | 17.9
C=C1C(O)[C@@H]2O[C@]3(CC[C@H](/C=C/C(C)[C@@H]4CC(C)=CC5(O[C@H](C[C@@](C)(O)CO)CCC5O)O4)O3)CC[C@H]2O[C@@H]1C(O)CC(C)[C@H]1OC2(CCCCO2)CCC1C (stereo partly drawn) | 1.41µM* | -13.6% | / | / | /
COc1ccc(OCC(=O)N/N=C(\C)c2ccc(-n3ccnc3)cc2)cc1 | 26.2% | -8.4% | 3.5% | -20.8% | 6.1
CNC(=S)N(CCc1cccc(C)c1)Cc1cc2cc(OC)c(OC)cc2[nH]c1=O | 12.9% | -22.0% | ? | -0.2% | -36.2
Cc1ccc(-c2nnc(N3CCN(S(C)(=O)=O)CC3)c3ccccc23)cc1 | -12.1% | ? | -6.4% | -10.6% | -25.8
CC(C)C[C@@]12C(=O)N(c3cccc(F)c3)C(=O)N1[C@H](c1ccc(F)cc1)[C@@H]1C(=O)N(C3CCCCC3)C(=O)[C@@H]12 | 7.1% | 0.0% | / | / | -25.6
CCOc1ccc(N2CC(C(=O)Nc3ccccc3C(=O)N3CCOCC3)CC2=O)cc1 (stereo not drawn) | -13.6% | -17.1% | -9.5% | 11.3% | 39.6
O=C(CCNC(=O)c1ccco1)Nc1cccc(C(F)(F)F)c1 | 1.9% | -2.5% | 2.3%[46.1 µM] | -9.6%[46.1 µM] | -6.0
Cc1ccc(OCC(=O)c2cc(C)n(CC(F)(F)F)c2C)c([N+](=O)[O-])n1 | ? | -22.4% | -3.0%[46.1 µM] | -22.3%[46.1 µM] | -30.3
O=C(NCCO)c1cn(C2CCCN(Cc3cccc(C(F)(F)F)c3)C2)nn1 (stereo not drawn) | / | -13.6% | / | / | /
Oc1ccc2ccccc2c1CN1CCCCC1 | -9.6% | 7.0% | -4.6%[46.1 µM] | 6.7%[46.1 µM] | -18.2
COc1ccc(/C=N/N2CCOCC2)cc1Cn1cc([N+](=O)[O-])cn1 | 8.1% | 34.1% | 19.8% | ? | 3.9
CCOC(=O)CCNC(=O)N1CCCC(C(=O)c2cccc(OC(C)C)c2)C1 (stereo not drawn) | -30.8% | -19.1% | -9.7% | -39.3% | 64.9
O=C(/C=C/c1ccc(OC(F)F)cc1)Nc1cccc(S(=O)(=O)N2CCOCC2)c1 | 5.62µM* | ? | ? | ? | -75.0*
Cc1ccc(CCNC(=O)c2sc3ncccc3c2-n2c(C)ccc2C)cc1 | / | -25.0% | / | -10.0%[46.1 µM] | 32.9
COc1ccc(Br)cc1CNC(=O)CN1C(=O)c2cccnc2Oc2ccc(C)cc21 | / | -4.8% | / | ? | +

Screening data (PubChem BioAssay)
